The structures appear in SMILES notation. Where “and” joins values, the source holds several entries; their conditions need not be identical. Equal values may be shown once. Inconclusive results are not listed. A call without a number means that no potency is given here. A structure can be active in one record and inactive in another. Calls of active or inactive are those of the source. The call rests on the fitted dose curve; in most records, active means well fitted cell-killing curve with a large enough effect in the repeat runs; inconclusive means weak or mixed curves, or effect the other way; inactive means no such curve, though single readings can be large or run the other way.

A short description of one test: qHTS assay to identify small molecule antagonists of the glucocorticoid receptor (GR) signaling pathway - cell viability counter screen (AID 720693). Further: nearly all actives have a fitted effect of over 55% in size. The note with it: GR-bla HeLa viability, CellTiter-Glo luminescence, 18 h, with 5 nM dexamethasone present; series mostly up to 58.5 µM. A general note: In qHTS, concentration-response curves come from the screen itself.
Take `ClCCBr`: the compound was called inactive.
Still for that read-out and setting: under `CCNc1nc(NC(C)C)nc(SC)n1` stands “inactive”.
Turning to `CC(Oc1ccc(Cl)cc1Cl)C(=O)O` (configuration not stated), the call was inactive.
In the case of `CCC[CH2][Sn]([Cl])([Cl])[Cl]`, the result was inactive.
Still for that read-out and setting: the value for `CN(N=O)c1ccccc1` was “inactive”.
Still for that read-out and setting: under `O=c1ccc(=O)[nH][nH]1` stands “inactive”.
For the compound `Nc1c(Cl)c(Cl)nc(C(=O)O)c1Cl`, the compound was called inactive.
As to `CC(C)(Cl)Cl`, the outcome was inactive.
As to `CC(C)(C)OOC(=O)c1ccccc1`, the result was inactive.
The same measure, in the same setting: the value for `CCCCCOC(=O)c1ccccc1C(=O)OCCCCC` was “inactive”.
Same read-out and setting: under `O=[N+]([O-])c1ccccc1` stands “inactive”.
In the case of `O=NN1CCCCCCC1`, the result was inactive.
On the same count and under the same terms, the value for `c1ccc(OP(Oc2ccccc2)Oc2ccccc2)cc1` was “inactive”; that for `CCCCOC(=O)c1ccccc1C(=O)OCCCC` was “inactive”.
Regarding `Nc1ccc(Cc2ccc(N)cc2)cc1`, the compound was called inactive.
As for `COC(=O)c1ccccc1C(=O)OC`, the compound was called inactive.
For the compound `NCCc1ccc(O)cc1`, the compound was called inactive.
On the same count and under the same terms, under `C#CCN(C)[C@H](C)Cc1ccccc1` stands “inactive”.
For `CC(C)OC(=O)Nc1ccccc1`, the compound was called inactive.
Same read-out and setting: the value for `CC(C)OC(=O)Nc1cccc(Cl)c1` was “inactive”; that for `O=C(NC(=O)c1c(F)cccc1F)Nc1cc(Cl)c(OC(F)(F)C(F)C(F)(F)F)cc1Cl` (configuration not stated) was “inactive”; that for `Oc1ccccc1Cl` was “inactive”.
Take `Cc1ccccc1O`: the call was inactive.
For `CCc1cccc(C)c1N(C(=O)CCl)C(C)COC` (configuration not stated), the result was inactive.
Same read-out and setting: under `CC(C)C1(C)N=C(c2nc3ccccc3cc2C(=O)O)NC1=O` (configuration not stated) stands “inactive”.
Same read-out and setting: the value for `C1CC2OC2CC1C1CO1` (configuration not stated) was “inactive”; that for `Cc1[nH]c(=O)n(C(C)(C)C)c(=O)c1Cl` was “inactive”; that for `CCN(CC)c1ccccc1` was “inactive”.
For `CCC12COCN1COC2`, the outcome was inactive.
Regarding `c1ccc2c(c1)oc1ccccc12`, the compound was classed as inactive.
The same measure, in the same setting: the value for `COc1ccc2c3c1O[C@H]1[C@@H](O)C=C[C@H]4[C@@H](C2)N(C)CC[C@@]341` was “inactive”.
Regarding `BrCCBr`, the compound was called inactive.
Still for that read-out and setting: the value for `CC(C)N1C(=O)c2ccccc2NS1(=O)=O` was “inactive”.
Turning to `CC(C)(C)OOC(C)(C)C`, the compound was classed as inactive.
Same read-out and setting: the value for `O=Cc1cccc(Oc2ccccc2)c1` was “inactive”.
On to `Cc1cc(-c2cc(C)c(N)c(C)c2)cc(C)c1N`, for which the result was inactive.

The nature of another test: qHTS assay for identifying genotoxic compounds that show differential cytotoxicity against isogenic chicken DT40 cell lines with known DNA damage response pathways - wild type cell line (AID 743012). Further: nearly all actives have a fitted effect of over 60% in size. Further: potency means the concentration at half of the fitted maximal effect. The note with it: DT40 wild type chicken cells viability, CellTiter-Glo, 40 h; series mostly up to 68.4 µM. The method in brief:
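Luminescent ATP viability signal (CellTiter-Glo, 30 min RT) recorded after wild type DT40 cells were incubated with compounds for 40 h at 37 C/5% CO2.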
Regarding `ClCCBr`, the Potency result is “inactive”.
The same measure, in the same setting: under `CCNc1nc(NC(C)C)nc(SC)n1` stands “inactive and 61.1 µM (active)”; under `CC(Oc1ccc(Cl)cc1Cl)C(=O)O` (configuration not stated), “inactive”.
Same read-out and setting: the value for `CCC[CH2][Sn]([Cl])([Cl])[Cl]` was “inactive”.
For the compound `CN(N=O)c1ccccc1`, the Potency entry was “inactive”.
On to `O=c1ccc(=O)[nH][nH]1`, for which the Potency entry is “inactive”.
Still for that read-out and setting: under `Nc1c(Cl)c(Cl)nc(C(=O)O)c1Cl` stands “inactive”; under `CC(C)(Cl)Cl`, “inactive”.
Consider `CC(C)(C)OOC(=O)c1ccccc1`, for which the Potency result was “inactive”.
Same read-out and setting: the value for `CCCCCOC(=O)c1ccccc1C(=O)OCCCCC` was “inactive and 61.1 µM (active)”; that for `O=[N+]([O-])c1ccccc1` was “inactive”; that for `O=NN1CCCCCCC1` was “inactive”.
Same read-out and setting: under `c1ccc(OP(Oc2ccccc2)Oc2ccccc2)cc1` stands “inactive”.
Regarding `CCCCOC(=O)c1ccccc1C(=O)OCCCC`, the Potency is 24.3 µM (active).
Still for that read-out and setting: under `Nc1ccc(Cc2ccc(N)cc2)cc1` stands “inactive”; under `COC(=O)c1ccccc1C(=O)OC`, “inactive”; under `NCCc1ccc(O)cc1`, “inactive”.
Still for that read-out and setting: under `C#CCN(C)[C@H](C)Cc1ccccc1` stands “inactive”.
On the same count and under the same terms, under `CC(C)OC(=O)Nc1ccccc1` stands “inactive”; under `CC(C)OC(=O)Nc1cccc(Cl)c1`, “inactive”; under `O=C(NC(=O)c1c(F)cccc1F)Nc1cc(Cl)c(OC(F)(F)C(F)C(F)(F)F)cc1Cl` (configuration not stated), 3.35 µM (active).
As to `Oc1ccccc1Cl`, the Potency entry is “inactive”.
Take `Cc1ccccc1O`: the Potency result is “inactive”.
As for `CCc1cccc(C)c1N(C(=O)CCl)C(C)COC` (configuration not stated), the Potency is 40.8 µM (active) and 10.9 µM (active).
On the same count and under the same terms, under `CC(C)C1(C)N=C(c2nc3ccccc3cc2C(=O)O)NC1=O` (configuration not stated) stands “inactive”; under `C1CC2OC2CC1C1CO1` (configuration not stated), “inactive”; under `Cc1[nH]c(=O)n(C(C)(C)C)c(=O)c1Cl`, “inactive”.
For the compound `CCN(CC)c1ccccc1`, the Potency entry was “inactive”.
On to `CCC12COCN1COC2`, for which the Potency entry was “inactive”.
Take `c1ccc2c(c1)oc1ccccc12`: the Potency entry is “inactive”.
Same read-out and setting: under `COc1ccc2c3c1O[C@H]1[C@@H](O)C=C[C@H]4[C@@H](C2)N(C)CC[C@@]341` stands “inactive”.
As for `BrCCBr`, the Potency entry was “inactive”.
On the same count and under the same terms, the value for `CC(C)N1C(=O)c2ccccc2NS1(=O)=O` was “inactive”.
Turning to `CC(C)(C)OOC(C)(C)C`, the Potency result was “inactive”.
Turning to `O=Cc1cccc(Oc2ccccc2)c1`, the Potency result was “inactive”.
As for `Cc1cc(-c2cc(C)c(N)c(C)c2)cc(C)c1N`, the Potency result is “inactive”.

(Values after PubChem BioAssay (Tox21).)
